# PubChem BioAssay
# Active and inactive are the calls of the source.
# How the values were obtained:
# Albumin (Bos taurus) = Albumin (Bos taurus) (UniProt P02769); assay: compounds binding labelled BSA control protein – biochemical, small-molecule microarray, Alexa647 label, 635/667 nm fluorescence, artefact control for SMM control protein annotation, profiling panel (AID 1118); conditions: BSA-A647 binding, fluorescence 635 nm, higher = more signal;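 note: score merges 667 nm emission intensity and signal-to-noise per printed compound spot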
# Sequence of Albumin (Bos taurus) (P02769 whole entry, looked up): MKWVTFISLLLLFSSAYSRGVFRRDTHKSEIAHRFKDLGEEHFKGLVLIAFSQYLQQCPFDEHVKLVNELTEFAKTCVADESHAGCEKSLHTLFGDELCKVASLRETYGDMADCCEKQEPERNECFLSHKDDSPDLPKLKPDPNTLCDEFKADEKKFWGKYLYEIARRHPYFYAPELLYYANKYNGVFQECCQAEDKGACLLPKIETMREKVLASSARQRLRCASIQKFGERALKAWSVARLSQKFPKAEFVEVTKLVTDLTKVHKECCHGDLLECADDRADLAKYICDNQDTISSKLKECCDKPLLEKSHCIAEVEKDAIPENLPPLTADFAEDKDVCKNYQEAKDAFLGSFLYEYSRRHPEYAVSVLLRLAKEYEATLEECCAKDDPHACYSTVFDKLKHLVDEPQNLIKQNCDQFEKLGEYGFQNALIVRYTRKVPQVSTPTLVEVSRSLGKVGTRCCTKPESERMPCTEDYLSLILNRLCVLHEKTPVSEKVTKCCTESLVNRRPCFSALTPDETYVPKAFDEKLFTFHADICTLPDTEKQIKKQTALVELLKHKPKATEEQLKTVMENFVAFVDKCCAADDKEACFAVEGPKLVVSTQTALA
# [1] = probe aXIP binding to arrayed compounds – biochemical, NeuroSMM set, 635/667 nm fluorescence, primary screen (AID 1119); conditions: small-molecule microarray, higher = more signal, called active from +8 up or from −8 down;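 note: probe is the protein aXip251-270 applied at 1 µg/mL to compound-printed slides; binding of probe to printed compounds measured as 667 nm fluorescence plus signal to noise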
# [2] = probe aNOTCH3 binding on compound microarray – biochemical, small-molecule microarray, 635/667 nm fluorescence, primary screen (AID 1120); conditions: higher = more signal;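 note: probe is a biotin-tagged antibody raised against NOTCH3 rather than NOTCH3 protein; score merges spot fluorescence near 667 nm with spot signal to noise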
# [3] = probe aNOTCH2 binding on compound microarray – biochemical, small-molecule microarray, 635/667 nm fluorescence, primary screen (AID 1121); conditions: higher = more signal;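 note: score merges feature fluorescence read at 667 nm with its signal to noise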
# [4] = biological target: Carbonic anhydrase 2 (Homo sapiens) (UniProt P00918); assay: compounds binding carbonic anhydrase 2 – biochemical, small-molecule microarray, Alexa647-labelled CAII, profiling panel (AID 1122); conditions: CAII-A647 binding fluorescence, higher = more signal
# [5] = COS7 lysate on small-molecule microarray, probe aHis, 635 nm (AID 1123); conditions: COS7 cell lysate, fluorescence, higher = more signal;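 note: z-score combines 667nm fluorescence intensity with signal-to-noise per printed compound spot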
# [6] = probe aLAP1 signal on lysate-treated microarray – cell lysate, small-molecule microarray, COS7 lysate, primary screen (AID 1124); conditions: probe aLAP1, fluorescence, higher = more signal;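 note: lysate comes from COS7 cells expressing LAP1 and is applied at 0.3 µg/mL; score merges spot fluorescence near 667 nm with signal-to-noise over triplicate slides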
# Sam68 (KHDRBS1) = assay: compounds binding KHDRBS1 protein – biochemical, small-molecule microarray, 635 nm fluorescence, primary screen (AID 1125); conditions: higher = more signal;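 note: score merges 667 nm channel intensity with signal to noise over triplicate slides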
# [7] = system: Chordin-like protein 2 (CHRDL2); assay: compounds binding chordin-like 2 – biochemical, small-molecule microarray, 635 nm fluorescence, primary screen (AID 1126); conditions: fluorescence 635 nm, higher = more signal;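 note: printed compound slides probed with Chrdl2 protein at 4 µg/mL for 1 h at 4 C; score merges 667 nm emission intensity with signal to noise over three replicate slides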
# [8] = biological target: Concanavalin-A (Canavalia ensiformis) (UniProt P02866); assay: compounds binding concanavalin A lectin – biochemical, small-molecule microarray, Alexa647 label, 635 nm, artefact control for SMM control protein annotation, primary screen (AID 1127); conditions: ConA-A647 binding fluorescence, higher = more signal;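 note: z combines 667 nm emission intensity with signal-to-noise across three replicate slides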
# Sequence of Concanavalin-A (Canavalia ensiformis) (P02866 whole entry, looked up): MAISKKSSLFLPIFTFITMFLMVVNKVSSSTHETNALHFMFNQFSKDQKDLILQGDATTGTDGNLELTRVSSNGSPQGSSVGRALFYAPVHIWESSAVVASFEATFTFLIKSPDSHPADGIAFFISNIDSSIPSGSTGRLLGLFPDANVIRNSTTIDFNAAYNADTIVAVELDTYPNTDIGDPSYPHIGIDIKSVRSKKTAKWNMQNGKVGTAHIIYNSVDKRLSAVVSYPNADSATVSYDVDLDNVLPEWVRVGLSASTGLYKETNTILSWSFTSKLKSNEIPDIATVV
Compound,composite z-score (Albumin (Bos taurus)),composite Z-score [1],composite z-score [2],composite z-score [3],composite z-score [4],composite z-score [5],composite z-score [6],composite z-score (Sam68 (KHDRBS1)),composite z-score [7],composite z-score [8]
C=C(CCCC)/C(=C/C[C@H](OC(=O)c1ccncc1)c1ccc(CO)o1)c1cc(C(=O)OC)ccc1OC,0.572,0.243 (inactive),0.201,-0.0534,0.609,1.38,0.51,1.31,0.487,1.02
C#CCNS(=O)(=O)N(C)C,0.225,0.0498 (inactive),-0.124,-0.14,-0.107,0.214,-0.113,0.815,0.497,0.0968
Cc1ccc(N2C(=O)c3ccccc3[C@](C)(C(=O)NC(C)C)[C@@H]2c2ccc(CO)cc2)nc1,-0.546,-1.02 (inactive),-0.571,-0.183,0.706,1.64,-0.699,-1.55,-1.13,-1.73
COC(=O)C(CC#Cc1ccc2c(c1)[C@]1(C(=O)N2)[C@H](c2ccccc2OCCO)N2[C@H](c3ccccc3)[C@H](c3ccccc3)OC(=O)[C@H]2[C@@H]1C(=O)Nc1nc2ccccc2s1)C(=O)OC,0.67,-0.364 (inactive),0.106,-0.0928,0.226,1.9,0.379,1.31,0.19,1.15
O=C(NCc1ccccc1)[C@]1(Cc2ccccc2)N=C(c2ccc(OCCCO)cc2)O[C@@H]1c1ccccc1,0.895,0.638 (inactive),0.062,-0.0519,0.604,1.32,0.225,0.938,-0.243,0.418
CCOC(=O)C[C@H]1[C@H](OC(=O)c2cc3ccccc3oc2=O)[C@@H](NC(=O)c2ccc3ccccc3n2)c2cc(OCCCO)ccc2N1C(=O)c1ccc2ccccc2n1,-0.407,0.581 (inactive),0.255,-0.0294,0.312,0.32,0.129,0.539,0.572,0.862
CCCCCCC#C[Si](O[C@H](c1ccccc1)c1cn(Cc2cccc(Cl)c2)nn1)(C(C)C)C(C)C,0.31,0.242 (inactive),-0.0647,-0.104,0.205,0.186,-0.124,0.581,0.141,0.57
[N-]=[N+]=NCc1ccccc1C[C@]1(C(=O)NCCN2CCOCC2)COC(c2ccc(OCCCO)cc2)=N1,0.854,0.689 (inactive),0.116,-0.106,0.353,2.31,1.47,1.29,-0.519,0.0927
C=CCC(OC(C)=O)[C@@H]1[C@@H](N(Cc2ccc(-c3ccccc3)cc2)C(=O)c2cccc3ccccc23)c2cc(OCCCO)ccc2N1C(=O)c1ccc2ccccc2n1 (stereo not given in full),0.028,-0.119 (inactive),0.0306,-0.16,0.212,0.621,0.546,-0.168,0.165,-0.0782
CCCNC(=O)[C@@]1(Sc2ccc(C)cc2)CC(=O)N(Cc2ccccc2)[C@@H]1c1ccc(CO)cc1I,-0.793,-0.163 (inactive),0.147,-0.115,0.405,0.644,1.01,0.827,0.678,0.082
COC(=O)[C@@]1(Cc2ccc(OC)cc2)[C@H]2c3cc(C(=O)N(C)C)n(Cc4cc(C)n(C)n4)c3C[C@H]2CN1C(=O)c1ccccc1,0.19,0.638 (inactive),0.166,0.0736,0.88,3.4,0.898,1.06,-0.285,-0.307
C=CCOC(=O)[C@@H]1[C@H]2C(=O)O[C@H](c3ccccc3)[C@H](c3ccccc3)N2[C@H](c2ccc(OCCOC(=O)[C@@H]3C[C@@H]4C(=O)N5CCC[C@H]5C(=O)N4[C@@H]3c3cccc(OCCO)c3)cc2)[C@@]12C(=O)Nc1ccc(I)cc12,0.226,-0.244 (inactive),-0.055,-0.101,0.0553,1.34,0.167,1.29,1,1.14
CN1C(=O)C2C=CC(C(O)C3CCCCC3)N(N(c3ccccc3)c3ccccc3)C2C1=O (stereo not given),-0.0103,0.54 (inactive),0.367,0.232,0.72,2.56,1.21,-0.864,-1.04,-1.27
CN(C)CCCCNC(=O)[C@H]1C[C@H]2C(=O)N[C@@H](CCCC[N+](C)(C)C)C(=O)N2[C@H]1c1cccc(OCCO)c1,-0.355,2.15 (inactive),-0.0774,-0.112,0.798,0.726,0.448,1.15,1.23,1
